Laboratory results: PubChem BioAssay (NCATS)
Results filed as inconclusive are left out. Values without a mark were called inactive. Active and inactive are the calls of the source. Calls come from the whole dose curve; as a rule, active = well fitted inhibition curve with a large enough effect; inconclusive = small, poorly fitted or top-dose-only effect; inactive = flat fitted curve, though single readings scatter.

These compounds were tested against Calcium and integrin-binding protein 1 (Homo sapiens) (UniProt Q99828) (assay: Primary qHTS for Identification of Calcium Integrin Binding Protein 1 (CIB1) Competitor (AID 1508620;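 note: GST tagged CIB1 binding a fluorescein labelled alphaIIb integrin peptide tracer; top concentration of the series differs between compounds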)). Conditions: CIB1-GST / FITC-alphaIIb peptide fluorescence polarization; series mostly up to 57.7 µM; activity change, negative = inhibition: at the top concentration.
Summary of the method: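 Fluorescence polarization competition: CIB1-GST (1 uM final) preincubated with compound 15 min at room temperature, then FITC-labeled alphaIIb peptide (100 nM final) added for another 15 min. Polarization read at Ex 480/Em 540.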
% is set by controls: 0 for no effect and ±100 for the full control effect.

Chain of Calcium and integrin-binding protein 1 (Homo sapiens) (Q99828 whole entry, looked up): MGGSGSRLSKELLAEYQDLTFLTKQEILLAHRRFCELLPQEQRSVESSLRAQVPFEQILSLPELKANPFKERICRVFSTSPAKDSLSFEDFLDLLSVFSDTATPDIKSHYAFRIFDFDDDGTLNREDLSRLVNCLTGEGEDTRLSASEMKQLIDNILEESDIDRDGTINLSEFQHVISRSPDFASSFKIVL

Compound	Potency	activity change, negative = inhibition
COc1nccc(-c2c(-c3ccc(F)cc3)ncn2C2CCC(O)CC2)n1 (configuration not stated)	inactive	–
CCCCC(F)(F)[C@@]1(O)CC[C@H]2[C@H](CC(=O)[C@@H]2CCCCCCC(=O)O)O1	inactive	–
CN(C)c1nc(Cc2ccc(NC(=O)c3ccc(C(F)(F)F)cc3)cc2)nc(N(C)C)c1CC(=O)O	inactive	–
Cn1c(=O)c(Oc2ccc(F)cc2F)cc2cnc(NC3CCOCC3)nc21	–	0.709%
CC(C)CN(C[C@@H](O)[C@H](Cc1ccccc1)NC(=O)O[C@H]1CO[C@H]2OCC[C@H]21)S(=O)(=O)c1ccc(N)cc1	–	-4.86%
CO[C@H]1/C=C\O[C@@]2(C)Oc3c(C)c(O)c4c(O)c(c(C=NN5CCN(C6CCCC6)CC5)c(O)c4c3C2=O)NC(=O)C(C)=CC=C[C@H](C)[C@H](O)[C@@H](C)[C@@H](O)[C@@H](C)[C@H](OC(C)=O)[C@H]1C	–	-9.32%
Clc1ccc(C2(c3ccc(-c4cn[nH]c4)cc3)CCNCC2)cc1	inactive	–
COc1cc(Nc2nc3ccccc3nc2NS(=O)(=O)c2ccc(NC(=O)c3ccc(C)c(OC)c3)cc2)cc(OC)c1	inactive	–
C#C[C@]1(O)CC[C@H]2[C@H]3CCc4cc(OC)ccc4[C@H]3CC[C@@]21C	–	-2.59%
C=CC[N+]1([C@H]2C[C@H]3[C@@H]4CC[C@H]5C[C@H](O)[C@@H](N6CCOCC6)C[C@]5(C)[C@@H]4CC[C@]3(C)[C@H]2OC(C)=O)CCCC1	–	-0.125%
COC(=O)[C@H](c1ccccc1Cl)N1CCc2sccc2C1	–	0.901%
CCOC(=O)[C@H](CCc1ccccc1)N[C@@H](C)C(=O)N1CCCC1C(=O)O (some centres not stated)	–	-3.65%
CCNC(=O)CCCC=CC[C@@H]1[C@H](C=CC(O)CCc2ccccc2)[C@@H](O)C[C@@H]1O (some centres not stated)	–	-5.9%
Cc1cccc(-c2[nH]c(C(C)(C)C)nc2-c2ccc3c(c2)OCO3)n1	–	-2.88%
Cc1cc(OCCCS(C)(=O)=O)cc(C)c1-c1cccc(COc2ccc3c(c2)OC[C@H]3CC(=O)O)c1	–	-4.7%
Cc1ccc(NC(=O)c2cccc(N(C)C)c2)cc1NC(=O)c1ccc(O)cc1	–	1.82%

Compound	Potency	activity change, negative = inhibition
CCOC(=O)N1c2ccc(C(F)(F)F)cc2[C@@H](N(Cc2cc(C(F)(F)F)cc(C(F)(F)F)c2)C(=O)OC)C[C@H]1CC	–	-1.72%
Clc1ccc(COC(Cn2ccnc2)c2ccc(Cl)cc2Cl)c(Cl)c1 (configuration not stated)	–	-1.38%
Cc1c(C(=O)Nc2ccc(N3C[C@@H](C)O[C@@H](C)C3)nc2)cccc1-c1ccc(OC(F)(F)F)cc1	inactive	–
CC(=O)NCCC(=O)N[C@@H](CCC(N)=O)C(=O)N[C@@H](CO)C(=O)N[C@@H](CCC(N)=O)C(=O)N[C@@H](CCC(N)=O)C(=O)N[C@H](C(=O)N[C@@H](Cc1ccccc1)C(=O)N[C@]1(C)CCCCCCC=CCCC[C@@](C)(C(=O)N[C@@H](CCC(N)=O)C(=O)N[C@@H](CC(N)=O)C(N)=O)NC(=O)[C@H](CC(C)C)NC(=O)[C@H](CC(C)C)NC(=O)[C@@H](CCCNC(=N)N)NC(=O)[C@H](Cc2c[nH]c3ccccc23)NC(=O)[C@H](CC(C)C)NC(=O)[C@H](CC(N)=O)NC1=O)[C@H](C)O	–	-6.64%
CCOC(=O)[C@@H](N)CCC(=O)N[C@@H](CSCc1ccccc1)C(=O)N[C@@H](C(=O)OCC)c1ccccc1	–	3.32%
CN[C@@H](C)[C@H]1[C@H](O)C[C@@]2(C)[C@@H]3CC[C@H]4C(C)(C)[C@@H](NC)CC[C@@]45C[C@@]35CC[C@]12C	inactive	–
CNC(=O)c1cc(COc2nnc(Nc3ccc(Cl)cc3)c3ccoc23)ccn1	–	-10.3%
C[C@@H]1CCO[C@H]2Cn3cc(C(=O)NCc4ccc(F)cc4F)c(=O)c(O)c3C(=O)N12	inactive	–
Cc1ccc(C(=O)N(CCCN)[C@@H](c2nc3cc(Cl)ccc3c(=O)n2Cc2ccccc2)C(C)C)cc1	–	-4.97%
CC1(C)CC(=O)c2c(C(F)(F)F)nn(-c3ccc(C(N)=O)c(NC4CCC(O)CC4)c3)c2C1 (configuration not stated)	inactive	–
CC(C)(C)c1[nH]cnc1C=c1[nH]c(=O)c(=Cc2ccccc2)[nH]c1=O	–	5.68% [at 114 µM]
Cn1cnc(-c2cc3nccc(Oc4ccc(NC(=S)NC(=O)Cc5ccccc5)cc4F)c3s2)c1	inactive	–
CN(C)CCOc1cc(-c2cn[nH]c2)ccc1NC(=O)C1COc2ccccc2O1 (configuration not stated)	inactive	–
O=C(NCCCCN1CCOCC1)c1cc2ccccc2o1	–	-0.0744%
CCCCOCCOc1nc(-c2ccc(C(=O)O)c(F)c2)sc1C	–	-1.21%
CN(C)CCOc1ccc(-c2nc(-c3ccc4c(c3)CCC4=NO)c(-c3ccncc3)[nH]2)cc1	–	1.9%
